This is one part of a sample in which hits are shown more often than they occur.
Tgondii IFNg: T. gondii growth inhibition with IFN-gamma, primary screen, cell-based; Toxoplasma gondii growth in IFN-gamma-treated host cells; active compounds read low; activity change, negative = inhibition, % (test concentration not listed); hit rate 3.8% among 69,000; in the data active = activity change below about -70%, passing the limit was not always enough;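 also: host cells are HeLa cells infected with Toxoplasma gondii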
Active calls of the source: *; ! = a repeat was not active.

SMILES	Tgondii IFNg
CC(C)c1nccn1CC(=O)NCC1(c2ccccc2F)CCOCC1	-24
Cn1ccc2cc(S(=O)(=O)N3CCC(C(=O)N4CCN(c5ncccn5)CC4)CC3)ccc21	-3
CS(=O)(=O)CCNCc1ccc(-c2ccc3ncnc(Nc4ccc(OCc5cccc(F)c5)c(Cl)c4)c3c2)o1	-81*
CC(Cc1cccnc1)Nc1nccc(-c2cnn(-c3ccccc3F)c2)n1 (configuration not stated)	-72*
COc1ccc(OC)c(S(=O)(=O)N2CCC3(CC2)Nc2cc(C)ccc2-n2cccc23)c1	11
COc1ccccc1-c1ccc2c(c1)[C@H]1[C@H](CCN1S(=O)(=O)c1ccc(C)cc1)[C@@H](CO)N2	-63
Cc1ccc(C2(O)CCN(C(=O)CCc3n[nH]c4c3CCCC4)CC2)nc1	-5
COc1cccc(CNC(=O)Cn2ncc3c(N4CCCCCC4)ncnc32)c1	-51
CN(Cc1ccccn1)C(=O)C1=NOC2(CCN(S(=O)(=O)c3ccc(F)cc3)C2)C1 (configuration not stated)	-80*
CCOC(=O)c1nc(N2CCN(c3cccc(C)c3C)CC2)c2ccccc2n1	-22
O=C(NCCc1ccccn1)c1cccc2[nH]cc(CN3CCSCC3)c12	15
Cc1ccc(-c2nc3c(s2)CN(S(=O)(=O)c2cccc(Cl)c2C)CC3)cc1	-76*
CSc1ccc(-c2noc(-c3c(O)c4cc(F)ccc4n(C)c3=O)n2)cc1	-4
CO[C@H]1CN(C)C(=O)c2cc(NC(=O)c3ccc(Oc4ccccc4)cc3)ccc2OC[C@@H](C)NC[C@@H]1C	-114*
O=C(O)CNS(=O)(=O)c1ccc(-c2ccccc2)cc1	-3
CNC(=O)c1ccc(-c2nc(CN3CCN(S(=O)(=O)c4ccc(F)cc4)CC3)c(C)o2)cc1	73
CCN1C(=O)CCC2C1CCN2C(=O)c1ccc2[nH]ccc2c1 (configuration not stated)	0
COc1cc([C@@H]2c3cc4c(cc3C(OC3OC5COC(C)OC5C(O)C3O)C3OCC(=O)[C@@H]32)OCO4)cc(OC)c1O (some centres not stated)	-81*
CCCN1C[C@H](C)[C@@H](OC)CN(C)C(=O)c2cc(NC(=O)C3CCC3)ccc2OC[C@@H]1C	7
CCN(Cc1noc(CC(C)C)n1)C(=O)c1ccc(NC(C)=O)cc1	3
CCOCc1ncn2c1CN(C(=O)c1occc1C)CC2	22
O=C(O)c1ccccc1-c1nccn1C1CCCC1	1
O=S(=O)(c1ccc(F)cc1)N1CCCCN2[C@@H](CO)[C@H](c3ccc(-c4cncnc4)cc3)[C@@H]2C1	3
CCN(CC)c1ncnc2c1cnn2CC(=O)Nc1cc(Cl)ccc1C	182
CCN1c2cc(F)ccc2C(=O)NC12CCN(C(=O)c1ccc(OC)cc1)CC2	68
SMILES	Tgondii IFNg
COc1ccc(-c2nc(Nc3cc(C)cc(C)c3)c3ccccc3n2)cc1	-36
O=C(NCCCOc1ccccc1)c1c(O)cccc1O	12
CC(C)C[C@H]1COCc2cn(nn2)CC[C@@H](C)C(=O)N1	-16
Cc1ccc2c(C(O)CN3CCC(O)(Cn4ccnc4C)CC3)c[nH]c2c1 (configuration not stated)	128
COc1cccc(-c2ccc3c(c2)O[C@@H](CN(C)Cc2cccnc2)[C@@H](C)CN([C@@H](C)CO)S3(=O)=O)c1	-55
Cc1ccc(-n2c(SCC(=O)O)nnc2C2CCNCC2)cc1	-1
CC1=C(C(=O)N2CCN(c3ccccc3)CC2)C2(CCN(S(C)(=O)=O)CC2)OC1=O	9
Cc1noc(C)c1CN(C)C(=O)C1(c2cccs2)CC1(C)C (configuration not stated)	-14
COc1ccc(CNC(=O)c2ccc(-c3nc(CN4CCc5ccccc54)c(C)o3)cc2)cc1OC	142
CC(C)(C)OC(=O)N1CCc2[nH]nc(Nc3ccccc3)c2C1	-5
Cc1cccc(C(=O)N2CCC(N(C)C)CC2C(=O)O)n1 (configuration not stated)	0
CN(C)CCCN1c2ccccc2Sc2ccc(C(F)(F)F)cc21	-89*!
Brc1ccc2[nH]c3c(Br)cc(Br)cc3c2c1	16
O=C(NCc1cccc(F)c1)c1nc(CS(=O)(=O)c2ccc(Cl)cc2)no1	-87*
CN(Cc1ccc(F)cc1)c1ccc2ccc(C(=O)NCC(C)(C)CO)cn12	2
CO[C@H]1CN(C)C(=O)c2cc(NC(=O)Nc3c(C)noc3C)ccc2OC[C@H](C)NC[C@H]1C	-1
COc1cc2c(cc1OC)C(Nc1ccc(Br)cc1)=NC1(CCCC1)C2	-85*
CN(C)CCNC(=O)c1cc(-c2cnc(-c3ccnn3C)nc2)cn1C	71
CCOC(=O)C1CCN(C(=O)c2sc(-c3cn(C(C)C)c4ncccc34)nc2C)CC1	-51
Cc1nc(CN2CCc3ccc(=O)[nH]c3CC2)cs1	14
COC(=O)C1CC23C=CNC4CCC5(c6ccccc6NC15C2C)C43 (configuration not stated)	-86*
C[C@@H]1CN([C@H](C)CO)C(=O)c2c(c3ccccc3n2C)-c2ccccc2CO[C@H]1CN(C)C(=O)Nc1ccc2c(c1)OCO2	-7
Cc1ccccc1-c1nc(CN(C)S(=O)(=O)c2ccccc2)c(C)o1	-1
Cc1cc2cc(NC(=O)CNC(=O)c3nc4ncccn4n3)cc(Cl)c2o1	5
CS(=O)(=O)N1CC[C@@H]2[C@H]1CCN2C(=O)Cc1cccs1	-2
SMILES	Tgondii IFNg
COc1ccc(CC(=O)NCCc2csc(-c3cccc(F)c3)n2)cc1OC	58
O=C(Cn1ncc2c(N3CCCC3)ncnc21)NCc1ccc(F)cc1	-61
CCOC(=O)c1cnn(C(=O)OCC)c1N	2
FC(F)(F)Oc1ccc(Nc2n[nH]c(=S)s2)cc1	-92*
O=C(CN1C(=O)CCc2cc(S(=O)(=O)N3CCCC3)ccc21)Nc1ccc2c(c1)OCCO2	17
CCCCCNC(=O)c1ccc(CN2CCc3ccccc3C2)cc1	25

High-throughput results deposited in PubChem by Broad Institute.
